Bioassay records as filed in PubChem BioAssay.
p53 PUMA act – mutant p53 pathway reactivation. SW480 PUMA-promoter luciferase. AID 624151. 28,000 compounds, 1.5% hits. activation, % at 9.98 µM; in the data active means activation above about 52%
NFkB SMM – binds human NF-kappa-B p105 on microarray. 17,000 compounds, 1.3% hits. Small molecule microarray, anti-His fluorescence binding. calls only. P19838;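 active means spot fluorescence over background significantly raised, with a chance value under 7% in all four replicate spots of the compound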;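 further: probe protein is his-tagged human p50 processed subunit at 1 µg/ml; raw spot fluorescence signals with no normalization applied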
STAT3 binder – binds human STAT3 on microarray. calls only. Small molecule microarray, His-STAT3 binding, anti-His fluorescence. 17,000 compounds, 0.2% hits;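 active means compounds whose four printed spots each show fluorescence over background unusually high for their array block, chance value under 7%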
mut p53 SMM – mutant p53 (human) binding; small molecule microarray binding, anti-GST fluorescence; calls only; 17,000 compounds, 0.4% hits; AID 624136;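 active means compounds whose four printed spots each glow above background more than chance allows, each with a p-value under 7%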
Myc binder – binders of human c-Myc | P01106 | calls only | 17,000 compounds, 1.5% hits | small molecule microarray, His-c-Myc binding, anti-His fluorescence | AID 624141;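 active means spot fluorescence over background with P-value below 7% in all four replicate spots, showing protein binding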;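 further: score is binary with 100 for all four spots passing and 0 otherwise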
Target sequence (P01106 whole entry, looked up): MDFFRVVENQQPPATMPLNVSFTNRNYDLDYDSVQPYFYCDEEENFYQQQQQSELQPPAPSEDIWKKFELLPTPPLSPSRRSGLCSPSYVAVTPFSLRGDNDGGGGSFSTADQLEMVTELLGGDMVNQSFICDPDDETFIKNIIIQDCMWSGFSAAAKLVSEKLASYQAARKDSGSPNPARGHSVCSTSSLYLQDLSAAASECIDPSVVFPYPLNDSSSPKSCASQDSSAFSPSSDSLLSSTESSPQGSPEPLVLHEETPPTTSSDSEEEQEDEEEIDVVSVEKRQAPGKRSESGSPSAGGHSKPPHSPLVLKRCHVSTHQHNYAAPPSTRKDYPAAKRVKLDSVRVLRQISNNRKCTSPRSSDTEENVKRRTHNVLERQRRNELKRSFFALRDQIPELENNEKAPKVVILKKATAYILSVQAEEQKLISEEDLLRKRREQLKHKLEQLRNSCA
An asterisk follows results filed as active; i = inactive; · = no result shown; + = active, no number. Compounds with a hit are over-represented: about 2.8% of the library has one in this group of screens.

SMILES	p53 PUMA act	NFkB SMM	STAT3 binder	mut p53 SMM	Myc binder
C[C@@H]1CN([C@@H](C)CO)C(=O)c2cc(NC(=O)Nc3ccc(F)cc3)ccc2O[C@@H](C)CCCCO[C@H]1CN(C)C(=O)Cc1ccccc1	-26.9	+	i	i	+
CC(=O)Nc1ccc(C(=O)CSc2nc3ccccc3o2)cc1	56.3*	i	i	i	i
C[C@H]1CN([C@@H](C)CO)C(=O)c2cccc(NC(=O)Nc3ccc4c(c3)OCO4)c2O[C@@H]1CN(C)C	57.8*	·	·	·	·
COc1ccc(Cl)cc1NC(=O)C(C)NS(=O)(=O)c1ccc(Br)cc1 (stereo not given)	-3.1	·	·	·	·
C[C@@H]1CN([C@@H](C)CO)C(=O)c2cc(NS(=O)(=O)c3ccccc3)ccc2O[C@@H](C)CCCCO[C@@H]1CN(C)C(=O)C1CCCCC1	-6.4	i	+	i	i
O=C(CC1(O)C(=O)N(Cc2cccc3ccccc23)c2ccccc21)c1ccccc1[N+](=O)[O-] (stereo not given)	-5.1	·	·	·	·
CC(=O)Nc1nccc(-c2cc(-c3cccc(C(F)(F)F)c3)no2)n1	79.5*	·	·	·	·
Cc1noc(C)c1NC(=O)Nc1ccc2c(c1)C(=O)N([C@H](C)CO)C[C@@H](C)[C@H](CN(C)C(=O)C1CCCCC1)OCCCC[C@@H](C)O2	-10.9	i	i	i	i
CC(C)NC(=O)N(C)C[C@@H]1OCCCC[C@@H](C)Oc2ccc(NC(=O)Nc3ccc(C(F)(F)F)cc3)cc2C(=O)N([C@@H](C)CO)C[C@H]1C	-59.0	i	i	i	i
CCOC(=O)Cc1[nH]nc2c1C(C1CC=CCC1)C(C#N)=C(N)O2 (stereo not given)	9.1	i	i	i	i
C[C@@H]1CCCCO[C@@H](CN(C)CC2CCCCC2)[C@H](C)CN([C@H](C)CO)C(=O)c2cc(NS(C)(=O)=O)ccc2O1	·	+	i	i	i
Cc1noc(C)c1S(=O)(=O)Nc1ccc2c(c1)CC(=O)N([C@@H](C)CO)C[C@H](C)[C@H](CN(C)Cc1ccc(-c3ccccc3)cc1)O2	17.4	i	i	i	i
Cc1ccc(S(=O)(=O)N2CCC[C@H]2Cn2cc(CN3C(=O)COC[C@H]3c3ccccc3)nn2)cc1	·	i	i	+	i
COc1ccc(OCC(=O)Nc2ccc3nn(-c4ccc(Cl)cc4)nc3c2)cc1	38.9	·	·	·	·
CC(C)c1ccc2c(c1)c1c3c(cncn32)CCC1	-7.6	·	·	·	·
CC(C)NC(=O)N(C)C[C@H]1OCCCC[C@H](C)Oc2ccc(NC(=O)Nc3ccc(C(F)(F)F)cc3)cc2C(=O)N([C@H](C)CO)C[C@H]1C	-59.4	+	i	i	i
COc1ccc(CCNC(=S)n2cc(C)cn2)cc1OC	11.5	·	·	·	·
COC(=O)c1ccc(C(=O)OC)c(NC(=O)c2cnn3cccnc23)c1	-9.7	i	i	i	i
COc1ccc(OCC(=O)Nc2cccc(-c3nnc4c5ccccc5c(C)nn34)c2)cc1	101.2*	·	·	·	·
C=CCOC(=O)[C@H]1[C@@H]2C(=O)O[C@@H](c3ccccc3)[C@@H](c3ccccc3)N2[C@@H](c2ccc(OCCOC(=O)[C@H]3C[C@H]4C(=O)N5CCC[C@H]5C(=O)N4[C@H]3c3ccc(O)cc3)cc2)[C@]12C(=O)Nc1ccccc12	·	+	i	i	i
C=CCOC(=O)[C@@H]1[C@H]2C(=O)O[C@H](c3ccccc3)[C@H](c3ccccc3)N2[C@H](c2ccc(OCCOC(=O)[C@@H]3C[C@@H]4C(=O)N[C@@H](CC(C)C)C(=O)N4[C@@H]3c3ccc(O)cc3)cc2)[C@@]12C(=O)Nc1ccc(I)cc12	·	i	i	i	i
Cc1ccc(-c2cc3ccccn3c2C(=O)CSc2nnc(C)s2)cc1	-2.8	i	i	i	+
O=C1OC(c2ccccc2)C(O)(c2ccccc2)C12CCCCC2 (stereo not given)	-2.3	·	·	·	·
C[C@@H]1CCCCO[C@H](CN(C)C(=O)Nc2ccccc2)[C@@H](C)CN([C@H](C)CO)C(=O)c2cc(NC(=O)C3CCCCC3)ccc2O1	5.2	i	i	i	i
O=C(Nc1ccc(S(=O)(=O)Nc2ncccn2)cc1)C1CCC1	-1.3	i	i	i	i
SMILES	p53 PUMA act	NFkB SMM	STAT3 binder	mut p53 SMM	Myc binder
C[C@@H]1CN([C@H](C)CO)C(=O)c2cc(NC(=O)Nc3ccc4c(c3)OCO4)ccc2O[C@@H]1CN(C)CC1CCCCC1	1.5	i	i	+	i
COc1ccc(N(CC(=O)Nc2ccc(Br)c(Cl)c2)S(C)(=O)=O)cc1Cl	-6.2	·	·	·	·
C[C@@H]1O[C@@H](O[C@H]2[C@@H](O)[C@@H](C)O[C@@H](O[C@H]3[C@H](O)[C@@H](O)[C@H](O[C@H]4CC[C@@]5(C)C(CC[C@]6(C)C5C=CC5=C7CC(C)(C)CC[C@]7(CO)CC[C@]56C)[C@]4(C)CO)O[C@@H]3CO)[C@@H]2O[C@@H]2O[C@H](CO)[C@@H](O)[C@H](O)[C@H]2O)[C@H](O)[C@H](O)[C@H]1O (stereo not given in full)	0.0	+	i	i	+
Cn1nnnc1SCCNCc1cccnc1	7.2	·	·	·	·
Cc1nn2c(-c3cccc(NC(=O)CSc4nc5ccccc5o4)c3)nnc2c2ccccc12	73.5*	·	·	·	·
COc1ccc(-c2nnc3c4ccccc4c(C)nn23)cc1S(=O)(=O)N1CCOCC1	5.2	·	·	·	·
CC1(C)C=Cc2cc3ccc(=O)oc3cc2O1	58.4*	·	·	·	·
COc1ccc(OC)c(NC(=O)COc2cc(C)c(Br)c(C)c2)c1	7.7	·	·	·	·
COc1ccc(CN(C)C[C@@H]2Oc3ccc(NC(=O)Nc4ccc(OC)cc4)cc3CC(=O)N([C@@H](C)CO)C[C@@H]2C)cc1	-1.2	i	i	i	i
CCOc1ccccc1Nc1nc(N)nc(CSc2nccc(C)n2)n1	16.3	·	·	·	·
C=CCOC(=O)[C@@H]1[C@H]2C(=O)O[C@H](c3ccccc3)[C@H](c3ccccc3)N2[C@H](c2ccc(OCCOC(=O)[C@@H]3C[C@@H]4C(=O)N[C@@H](Cc5ccccc5)C(=O)N4[C@@H]3c3cccc(OCCO)c3)cc2)[C@@]12C(=O)Nc1ccc(I)cc12	·	+	i	i	i
Cc1ccnc(NC(c2cccc(Cl)c2)c2ccc3ccc(C)nc3c2O)c1 (stereo not given)	-51.0	·	·	·	·
COC(=O)c1cc(Br)ccc1NC(=O)COc1ccc(C(C)(C)C)cc1	-8.5	i	i	i	+
O=C(CSc1nc2ccccc2o1)Nc1ccc(N2CCOCC2)c(Cl)c1	96.1*	·	·	·	·
NC(=O)c1cc(-c2ccccc2)sc1NC(=O)Cn1cnc2scc(-c3ccccc3)c2c1=O	-8.1	i	i	i	i
C[C@H]1CCCCO[C@@H](CN(C)CC2CCCCC2)[C@@H](C)CN([C@@H](C)CO)C(=O)c2cc(NC(=O)C3CCCCC3)ccc2O1	·	+	i	i	i
O=c1c(-c2ccc(O)cc2)coc2cc(O)cc(O)c12	53.0*	·	·	·	·
O=C(CN1C(=O)S/C(=C\C=C\c2ccccc2)C1=O)Nc1cccc(O)c1	59.2*	·	·	·	·
COCCNC(=S)Nc1nc(OC)cc(OC)n1	-10.5	i	i	i	+
CC12C=CC(=O)C=C1CCC1C2=CCC2(C)C1CC[C@@H]2C(=O)CN1CCN(c2cc(N3CCCC3)nc(N3CCCC3)n2)CC1 (stereo not given in full)	16.9	i	i	i	+
C[C@H](CO)N1C[C@H](C)[C@@H](CN(C)C(=O)CCC(F)(F)F)OCCCC[C@H](C)Oc2ccc(NS(=O)(=O)c3ccc(F)cc3)cc2C1=O	·	+	i	i	+
CCC(=O)Nc1nonc1-c1nc2ccccc2n1Cc1cc(OC)ccc1C	-27.2	·	·	·	·
C[C@H](CO)N1C[C@H](C)[C@H](CN(C)S(C)(=O)=O)OCCCC[C@H](C)Oc2ccc(NS(=O)(=O)c3ccccc3)cc2C1=O	4.4	+	i	i	i
C=CCN1Cc2ccccc2[C@@H]2OC(c3ccc(OCCCO)cc3)=N[C@]2(CCC(=O)OC(C)(C)C)C1=O	·	+	i	i	i
CN(CC(=O)Nc1ccc(Cl)c(Cl)c1)S(=O)(=O)c1ccc(F)cc1	11.2	·	·	·	·
